The nature of assay [1]: inhibitors of TNFa-induced NFkB p65 translocation, primary screen, imaging, HUVEC, MLSMR starter and 10KST1 sets (AID 438;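 active means inhibition above 20% together with a positive visual image hit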;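 further: compound added about 3h40 before a 20 min TNFalpha stimulation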;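 on inhibition: signal is the nuclear over cytoplasmic p65 intensity ratio per well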). Conditions: HUVEC TNFa-induced p65 nuclear translocation; cell count: measured here: nuclei count (cytotoxicity indicator), at 2.08 µM; inhibition: at 2 µM, stronger effect = higher value, 0% TNFa-plus-vehicle, 100% no-TNFa wells.
The nature of assay [2]: inhibitors of mutant huntingtin aggregation, primary screen, imaging, exon1htt(103Q)mCFP cells, high-content imaging (AID 483;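 active means visual image review flags a hit and inhibition of aggregation exceeds 20%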;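 further: compound exposure lasted 3 days before fixation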;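 on nuclei count: percent of the per-plate median nuclei count of sample wells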). The settings on record: exon1htt(103Q)mCFP cell line, aggregate imaging, at 2 µM; inhibition of aggregation: stronger effect = higher value; nuclei count: measured here: cell count, toxicity.
Assay [3] is described as follows: inhibitors of E-selectin induction by TNFa, primary screen, imaging, HUVEC, immunofluorescence, MLSMR starter and 10KST1 sets (AID 487;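 active means visually confirmed hit in the image check and inhibition above 20%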;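 on inhibition: signal is fraction of cell area covered by stained E-selectin grains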;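 on nuclei count: 100% = median nuclei count of all wells on the same plate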). Conditions: HUVEC TNFalpha-induced E-selectin immunofluorescence imaging, at 2 µM; inhibition: stronger effect = higher value; nuclei count: measured here: cell number, toxicity.
The target of assay [4] is Voltage-gated potassium channel subunit beta-2 (Rattus norvegicus) (UniProt P62483). Nature of the assay: KvBeta enzyme negative modulators, primary screen, biochemical, NADPH fluorescence (AID 622;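 active means fluorescence slope higher than the sample average by over 3 SD, cut at about -0.22 in these data, passing the limit was not always enough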;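 further: slope of raw intensity against log time taken from 70 to 1610 s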). The settings on record: recombinant KvBeta, 4-cyanobenzaldehyde reduction, at 10 µM, stronger effect = higher value.
Sequence of Voltage-gated potassium channel subunit beta-2 (Rattus norvegicus) (P62483 whole entry, looked up): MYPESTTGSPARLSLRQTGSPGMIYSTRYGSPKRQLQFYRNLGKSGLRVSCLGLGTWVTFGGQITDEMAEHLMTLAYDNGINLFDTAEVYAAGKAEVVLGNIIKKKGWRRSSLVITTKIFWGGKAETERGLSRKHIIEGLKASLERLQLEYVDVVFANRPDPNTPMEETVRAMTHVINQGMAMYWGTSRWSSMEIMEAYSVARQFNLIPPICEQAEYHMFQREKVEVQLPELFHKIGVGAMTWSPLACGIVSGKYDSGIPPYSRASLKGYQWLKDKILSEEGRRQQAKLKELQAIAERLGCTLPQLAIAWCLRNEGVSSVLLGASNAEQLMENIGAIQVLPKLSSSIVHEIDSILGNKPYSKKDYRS
Assay [5] shares this target. Nature of the assay: KvBeta positive modulators, primary screen, biochemical, NADPH fluorescence (AID 623;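 active means NADPH fluorescence slope more negative than the mean of all samples by about 3 SD, 99.7% confidence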;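 further: fluorescence intensity change per second fitted from 20 to 320 s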). Conditions: Recombinant KvBeta, NADPH fluorescence decrease slope, 10 min; at 10 µM; stronger effect = lower value.
Assay [6] addresses Alpha-2C adrenergic receptor (Homo sapiens) (UniProt P18825). Put plainly: modulators of alpha2C/GIRK thallium flux, primary screen, cell-based, HEK293 alpha2C/GIRK1/2 (AID 624;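 active means fluorescence slope after compound addition differing from the mean of all screened samples at 99.7% confidence, in either direction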;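 further: slope of fluorescence ratio to pre-addition baseline per second over 15 to 24 s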). Conditions: thallium flux BTC fluorescence, at 10 µM, actives lie on both sides.
Assay [7] is described as follows: inhibitors of Sendai virus-induced IRF3 signaling, primary screen, TLR/RLR signaling modifier project, cell-based, Sendai virus stimulus, luciferase, 10K MLSCN set (AID 602276).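 Further: firefly luciferase from ISG56 promoter only with Renilla not read in this screen; 0% = Sendai virus plus DMSO and 100% = medium plus DMSO without virus.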 The settings on record: HEK293 RL24 IRF3 luciferase reporter, at 10 µM, stronger effect = higher value. (In general: A reporter such as luciferase makes a cellular process visible.)
A short description of assay [8]: inhibitors of poly I:C-induced TLR3 signaling, primary screen, cell-based, poly I:C stimulus, luciferase, 10K MLSCN set (AID 602277;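 active means inhibition of the reporter signal at or above 50%; inactive means inhibition below 50%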). The settings on record: HEK293-TLR3 RL24 IRF3 luciferase reporter, at 10 µM, stronger effect = higher value.

Active and inactive are the calls of the source.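 How the source made its calls, unless noted: active means inhibition at or above 50% at 10 µM; inactive means inhibition below 50%.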

Sequence of Alpha-2C adrenergic receptor (Homo sapiens) (P18825 whole entry, looked up): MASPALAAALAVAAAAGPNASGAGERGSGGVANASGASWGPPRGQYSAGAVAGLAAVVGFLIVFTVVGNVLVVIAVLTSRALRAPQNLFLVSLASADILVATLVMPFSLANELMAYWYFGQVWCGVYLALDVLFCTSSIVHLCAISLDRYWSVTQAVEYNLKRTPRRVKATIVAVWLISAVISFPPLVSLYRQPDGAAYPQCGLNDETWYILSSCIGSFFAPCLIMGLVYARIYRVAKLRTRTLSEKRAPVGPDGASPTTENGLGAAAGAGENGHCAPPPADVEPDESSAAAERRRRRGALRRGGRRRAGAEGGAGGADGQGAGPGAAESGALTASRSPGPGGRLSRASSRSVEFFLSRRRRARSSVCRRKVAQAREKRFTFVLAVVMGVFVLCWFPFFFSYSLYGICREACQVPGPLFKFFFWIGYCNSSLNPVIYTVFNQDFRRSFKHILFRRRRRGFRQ

Consider `Cc1c(NC(=O)c2ccc(Br)o2)c(=O)n(-c2ccccc2)n1C`, for which, in assay [1], the cell count is 366. Also, the inhibition in assay [1] is -5.9% (inactive); in assay [3] it was -74% (inactive); in assay [7] it was 9.74% (inactive); in assay [8] it was 34.3% (inactive). The inhibition of aggregation in assay [2] was -13.4% (inactive). Further, the nuclei count in assay [2] worked out at 114%; in assay [3], 129%. The fluorescence slope in assay [4] was -0.436 (inactive). Besides, in assay [5], the NADPH fluorescence slope was -2.6e-05 (inactive). For the same compound, in assay [6], the slope was 0.00344 (inactive).

As for `CCCS(=O)(=O)N1CCN(C(=O)c2cccs2)CC1`, the cell count in assay [1] stood at 559. The inhibition was 7.2% (inactive) in assay [1], -58.9% (inactive) in assay [3], 13.1% (inactive) in assay [7] and 3.31% (inactive) in assay [8]. Further, the inhibition of aggregation in assay [2] was 5.4% (inactive). The values for the nuclei count in assay [2] and in assay [3] were 91% and 102%, respectively. Further, in assay [4], the fluorescence slope is -0.622 (inactive). The NADPH fluorescence slope in assay [5] is -3.8e-05 (inactive). In assay [6], the slope was 0.00496 (inactive).

As to `CCN(CC)CCOC(=O)c1ccc(NC(=O)COc2cc(=O)n(CC)c3ccccc23)cc1`, the cell count in assay [1] was 386. The inhibition in assay [1] was 6.7% (inactive); in assay [3], -26.7% (inactive); in assay [7], -1.28% (inactive); in assay [8], -7.01% (inactive). In assay [2], the inhibition of aggregation was -6.9% (inactive). Besides, the nuclei count in assay [2] was 108%; in assay [3] it was 117%. Moreover, in assay [4], the fluorescence slope is -0.514 (inactive). The NADPH fluorescence slope in assay [5] was 4.9e-05 (inactive). In addition, in assay [6], the slope was 0.00772 (inactive).

As for `Nc1nc(SCc2ccc(Cl)cc2Cl)n[nH]1`, in assay [1], the cell count was 352. In addition, the inhibition in assay [1] is -1.7% (inactive); in assay [3], -161% (inactive); in assay [7], -12% (inactive); in assay [8] it was -30.1% (inactive). In assay [2], the inhibition of aggregation is -21.4% (inactive). The figures for the nuclei count in assay [2] and in assay [3] were 97.6% and 124%, respectively. In assay [4], the fluorescence slope is -0.387 (inactive). Besides, the NADPH fluorescence slope in assay [5] is -4.5e-05 (inactive). In assay [6], the slope was 0.00474 (inactive).

Regarding `O=C(Cn1ncc2c(=O)oc3ccccc3c21)NCCCN1CCCC1=O`, the cell count in assay [1] stood at 807. Further, the inhibition in assay [1] is -9.2% (inactive); in assay [3], -33% (inactive); in assay [7], 1.1% (inactive); in assay [8], 24.5% (inactive). Besides, the inhibition of aggregation in assay [2] is 10.5% (inactive). Moreover, the nuclei count came to 84.8% in assay [2] and 116% in assay [3]. In addition, the fluorescence slope in assay [4] is -0.576 (inactive). Moreover, in assay [5], the NADPH fluorescence slope is -1.5e-05 (inactive). In assay [6], the slope is 0.00642 (inactive).

Take `O=C(c1cc(-c2cccc(O)c2)on1)N1CCN(C(c2ccccc2)c2ccccc2)CC1`: the cell count in assay [1] amounted to 787. The inhibition in assay [1] was 3.2% (inactive); in assay [3] it was -70.7% (inactive); in assay [7] it was 11% (inactive); in assay [8], 25.8% (inactive). Besides, the inhibition of aggregation in assay [2] is -5.2% (inactive). The results for the nuclei count in assay [2] and in assay [3] were 96.8% and 116%, respectively. In addition, the fluorescence slope in assay [4] was -0.601 (inactive). Moreover, the NADPH fluorescence slope in assay [5] is -3.2e-05 (inactive). In assay [6], the slope was 0.00689 (inactive).

As for `COc1ccccc1CN1CC(C(=O)NCc2cccnc2)CC1=O` (stereo not drawn), the cell count in assay [1] is 536. Also, the inhibition in assay [1] was -8% (inactive); in assay [3], -0.1% (inactive); in assay [7], 7.79% (inactive); in assay [8], 29.2% (inactive). Also, the inhibition of aggregation in assay [2] is 4.9% (inactive). In addition, the nuclei count in assay [2] amounted to 91.5%; in assay [3] it was 113%. Further, the fluorescence slope in assay [4] is -0.502 (inactive). Further, the NADPH fluorescence slope in assay [5] is -2.4e-05 (inactive). Moreover, the slope in assay [6] was 0.00742 (inactive).

As to `COC(=O)c1ccccc1NC(=O)C1CCN(S(=O)(=O)c2cc(C)ccc2OC)CC1`, in assay [1], the cell count came to 607. The inhibition in assay [1] was 3.6% (inactive); in assay [3], -76.8% (inactive); in assay [7], 18.9% (inactive); in assay [8] it was 28.7% (inactive). Besides, the inhibition of aggregation in assay [2] was -20.2% (inactive). Moreover, the nuclei count in assay [2] was determined as 111%; in assay [3] it was 123%. Moreover, the fluorescence slope in assay [4] is -0.454 (inactive). Besides, the NADPH fluorescence slope in assay [5] was -2.4e-07 (inactive). In assay [6], the slope is 0.00507 (inactive).

Consider `C/C(=N\O)C(C)/[N+]([O-])=C/c1nc(C)c(C)n1O` (stereo not drawn), for which the cell count in assay [1] is 611. In addition, the inhibition was 0.2% (inactive) in assay [1], 5.3% (inactive) in assay [3], 15.5% (inactive) in assay [7] and 20.8% (inactive) in assay [8]. Moreover, the inhibition of aggregation in assay [2] was 12% (inactive). The nuclei count in assay [2] stood at 106%; in assay [3], 98.3%. Also, the fluorescence slope in assay [4] is -0.492 (inactive). For the same compound, the NADPH fluorescence slope in assay [5] was -7.2e-05 (inactive). In addition, the slope in assay [6] was 0.00463 (inactive).

For the compound `CCOc1ccc(-c2nnc3sc(-c4c(OC)cccc4OC)nn23)cc1`, the cell count in assay [1] was determined as 434. In addition, the inhibition in assay [1] is 2.8% (inactive); in assay [3] it was -65.6% (inactive); in assay [7], 10.1% (inactive); in assay [8], 3.17% (inactive). Further, the inhibition of aggregation in assay [2] is 0.4% (inactive). Also, the nuclei count is 102% in assay [2] and 111% in assay [3]. Also, the fluorescence slope in assay [4] is -0.609 (inactive). The NADPH fluorescence slope in assay [5] was -3.7e-05 (inactive). Moreover, the slope in assay [6] is 0.00506 (inactive).

Regarding `CC(C)(C)C(=O)CCN1C(=O)C2(OCCO2)c2ccccc21`, the cell count in assay [1] was 702. For the same compound, the inhibition in assay [1] was -4.9% (inactive); in assay [3], -140% (inactive); in assay [7], 11.4% (inactive); in assay [8] it was 22.3% (inactive). Moreover, the inhibition of aggregation in assay [2] is -30.1% (inactive). For the same compound, the nuclei count in assay [2] was 118%; in assay [3], 123%. Besides, the fluorescence slope in assay [4] was -0.497 (inactive). For the same compound, the NADPH fluorescence slope in assay [5] is -2.7e-05 (inactive). Besides, in assay [6], the slope was 0.00626 (inactive).

`Cc1cc(NC(=O)c2cnn3c(C(F)F)cc(C4CC4)nc23)no1`: in assay [1], the cell count came to 747. For the same compound, the inhibition in assay [1] was -3.3% (inactive); in assay [3] it was 27.3% (inactive); in assay [7], 9.48% (inactive); in assay [8] it was 19.3% (inactive). Besides, the inhibition of aggregation in assay [2] was 23% (inactive). In addition, the nuclei count worked out at 100% in assay [2] and 98.5% in assay [3]. In assay [4], the fluorescence slope was -0.486 (inactive). The NADPH fluorescence slope in assay [5] was -3.5e-05 (inactive). Also, in assay [6], the slope is 0.00638 (inactive).

Turning to `CC(C)NC(=O)CSc1nc2ccccc2n1-c1ccccc1`, in assay [1], the cell count stood at 379. The inhibition in assay [1] is 2.5% (inactive); in assay [3], -80.1% (inactive); in assay [7], -22.3% (inactive); in assay [8] it was -5.89% (inactive). The inhibition of aggregation in assay [2] is -2.9% (inactive). The nuclei count in assay [2] was 84.5%; in assay [3], 125%. Further, the fluorescence slope in assay [4] is -0.59 (inactive). The NADPH fluorescence slope in assay [5] was 9.8e-06 (inactive). Also, the slope in assay [6] is 0.00781 (inactive).

As usually defined, the inhibition is the change of the read-out against control, counted positive when it falls.

The record behind these values is PubChem BioAssay.
